# Source: PubChem
# USP10 block = blocks human USP10 ubiquitin-rhodamine cleavage; purified USP10, Ub-rhodamine fluorescence, 60 min; Q14694; actives 1.1% (n = 47,000); inhibition, % at 20 µM
# USP7 block = human USP7 deubiquitinase inhibition; Q93009; purified USP7, Ub-rhodamine cleavage fluorescence; inhibition, % at 20 µM; actives 0.3% (n = 47,000); AID 1645854
# USP8 block = blocks human USP8 ubiquitin-rhodamine cleavage. inhibition, % at 20 µM. P40818. purified USP8, Ub-rhodamine cleavage fluorescence, 30 min. actives 4.2% (n = 47,000)
# UCHL1 block = blocks human UCHL1 ubiquitin-rhodamine cleavage. P09936. purified UCHL1, Ub-rhodamine cleavage fluorescence. inhibition, % at 20 µM. actives 0.2% (n = 47,000). AID 1645859
# Target sequence (P09936 whole entry, looked up): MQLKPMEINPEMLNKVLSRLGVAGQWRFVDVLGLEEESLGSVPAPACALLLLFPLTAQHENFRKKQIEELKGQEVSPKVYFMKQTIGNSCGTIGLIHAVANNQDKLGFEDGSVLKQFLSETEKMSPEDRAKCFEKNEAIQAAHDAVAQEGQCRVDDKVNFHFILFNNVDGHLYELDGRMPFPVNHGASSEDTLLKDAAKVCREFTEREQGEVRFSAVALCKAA
# * hit, by the source's call. A selection: hits, their analogues and other compounds. The true share with any hit is near 4.6%. Cut-off read from the data, not from the text of the source: active = inhibition above about 30%; inactive = the rest.
SMILES,USP10 block,USP7 block,USP8 block,UCHL1 block
Cc1nnc(Nc2ccc(C(=O)Nc3c(Cl)cccc3Cl)cc2)c2ccccc12,-7,1,-4,-5
O=C(c1cc(Cl)nc2ccccc12)N1CCc2ccccc2C1,6,-12,33*,0
Cc1ccc(NC(=O)Nc2cccc(-c3ccc(N4CCOCC4)nn3)c2)cc1,1,5,21,0
Cc1nnc2c3ccccc3c(N3CCCC3)nn12,-1,-16,23,1
CCCNC(=O)[C@H](Cc1ccccc1)NC(=O)[C@@H]1Cc2c([nH]c3ccccc23)C2c3ccccc3C(=O)N21 (some centres not stated),-10,-3,0,-3
O=C(/C=C/c1cccc(F)c1)N1CCc2ccccc21,9,11,42*,2
O=S(=O)(c1ccccc1)N1CCCCCC1C1CCN(Cc2nnnn2C2CC2)CC1 (configuration not stated),-1,-1,-1,-1
Cc1cccc(OCC(=O)Nc2ccc3c(c2)NC(=O)CO3)c1,2,7,0,3
Cc1oc(C2CCN(C(=O)NCc3ccccc3)CC2)nc1C(=O)N(C)C,3,7,8,3
Cc1ccc(NC(=O)CSC2=NC3(CCCCC3)Nc3ccccc32)cc1,3,-2,38*,1
Cn1cc2nc(SCC(=O)Nc3ccc(Cl)cc3F)n(CC3CC3)c(=O)c2n1,1,-14,32*,-1
Cc1ccc2[nH]c(=O)c(-c3noc(CCC(=O)NC4CCCC4)n3)cc2c1,8,5,6,2
CCc1[nH]c(=O)cc2cc(OC)c(OC)cc12,79*,-51,91*,48*
Cc1ccc2c(c1)c(=O)c(C(=O)c1ccccc1)cn2CC(=O)Nc1ccc2c(c1)OCO2,31*,23,71*,-1
Cc1sc(NC(=O)CNc2ccccc2)nc1-c1ccc2c(c1)CCN2C(=O)C1CCCCC1,14,-31,63*,10
Cn1c(=O)c2c(-c3ccccc3)n(-c3ccc4c(c3)OCCO4)cc2n(C)c1=O,0,-12,74*,-5
O=[N+]([O-])c1ccc2nc3c(c(-c4ccccc4)c2c1)CNCC3,-3,-132,82*,0
CCc1noc(-c2ccc(=O)n(CC(=O)Nc3ccccc3)c2)n1,6,4,16,1
COc1ccc(N2CCN(C(=O)c3csc4c3CCC(C(C)(C)C)C4)CC2)cc1 (configuration not stated),-1,2,70*,4
O=C(Nc1ccc2sccc2c1)c1ccc(S(=O)(=O)N2CCOCC2)cc1,0,0,9,3
CC(=O)Nc1ccc(-n2cnc(C(=O)NCc3ccc(F)cc3)c2)nc1,5,5,16,0
CCOC(=O)C1CCN(C(=O)c2ccc3c(=O)n(-c4ccccc4)c(=O)[nH]c3c2)CC1,0,-4,0,0
Cc1c(Cl)cccc1NC(=O)C1Cc2ccccc2CN1C(=O)c1ccccc1 (configuration not stated),0,-33,18,5
O=C(c1c(F)cccc1F)N1CCCC(c2[nH]nc3nccnc23)C1 (configuration not stated),0,0,30*,-1
Cc1nc2nc(C(c3ccccc3)c3ccccc3)[nH]n2c(=O)c1Cc1ccccc1,34*,11,27,3
SMILES,USP10 block,USP7 block,USP8 block,UCHL1 block
O=C(COc1ccccc1-c1nnc(-c2ccccc2)o1)NCc1ccc(F)cc1,3,4,56*,3
CCc1ccccc1NC(=O)CN1C(=O)C2CCCC2=Nc2ccccc21 (configuration not stated),34*,11,34*,0
COC(=O)c1ccccc1NC(=O)C1CCCN(c2nnc(-n3cccc3)s2)C1 (configuration not stated),15,10,40*,8
O=C(Nc1ccc(F)cc1)Nc1ccc(NC(=O)c2ccccc2O)cc1,25,14,52*,4
O=C1CC(c2ccco2)Cc2[nH]c(=O)c(-c3nc(-c4ccc(Cl)cc4)cs3)cc21 (configuration not stated),-10,41*,34*,13
Cc1cc(C)c(NC(=O)Cn2c(=O)n(Cc3ccccc3)c(=O)c3nn(C)cc32)c(C)c1,1,4,41*,5
O=C(Cn1c(=O)c2sccc2n(CC(=O)NCCC2=CCCCC2)c1=O)NCc1ccccc1Cl,37*,18,17,2
O=C1CC(c2ccco2)Cc2nc(N3CCc4ccccc43)ncc21 (configuration not stated),-1,7,40*,4
COCc1nc2ccccc2n1Cc1cccc2ccccc12,4,-45,0,7
COC(=O)c1ccc(CNC(=O)c2ccc3c(c2)OCCO3)cc1,-2,0,3,-3
